Data: the supplement of paper PMC8007513
Counter-ions that a name gives are not always drawn. ± gives the standard error. In all, about 1,300 compounds went through this assay and about 75 (6%) showed an effect of 50% or more. The sample holds strong results, similar compounds and a random draw of the others, so the mix is not that of the screen.

Test system: Trichoderma virens ATCC 9645
Test: growth yield (OD600) relative to untreated control; higher = less growth inhibition
Conditions: compound concentration: 100 uM
In short: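 Trichoderma virens ATCC 9645 spores, from potato dextrose agar plates grown for 7 days, were brought to 15,000 spores ml^−1 in potato dextrose broth and dispensed as 100 μl aliquots into 96-well plates. Each aliquot received library compounds at 100 μM final, with or without a biocide at 200 ng ml^−1, before growth at 30 °C and OD600 readings on a BioTek EL800 at 40 h and 72 h. Growth is expressed relative to the control containing neither agent and represents means of duplicate screens.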

Row | SMILES | growth yield (40 h) | growth yield (72 h)
1 | Cc1cc(CC(=O)O)n(C)c1C(=O)c1ccc(Cl)cc1 [Zomepirac sodium salt] | 93.7 ± 5.7% | 88 ± 3.9%
2 | Cc1nnc(NS(=O)(=O)c2ccc(N)cc2)s1 [Sulfamethizole] | 100.4 ± 0.32% | 99.74 ± 0.1%
3 | CC(=O)CC(c1ccccc1)c1c(O)c2ccccc2oc1=O (stereo not drawn) [Warfarin] | 90.9 ± 3.5% | 89.1 ± 4%
4 | CC(=C(CCO)SSCC1CCCO1)N(C=O)Cc1cnc(C)nc1N (stereo in doubt) [Fursultiamine Hydrochloride] | 104 ± 5.2% | 101 ± 3.1%
5 | Clc1ccc(CO/N=C(\Cn2ccnc2)c2ccc(Cl)cc2Cl)c(Cl)c1 [Oxiconazole Nitrate] | 1.59 ± 1.6% | 0.839 ± 0.84%
6 | O=c1[nH]c(=O)n([C@H]2C[C@H](O)[C@@H](CO)O2)cc1I [Idoxuridine] | 102 ± 3.8% | 99.4 ± 3.1%
7 | Cn1c(=O)c2c(ncn2CC(=O)O)n(C)c1=O [Acefylline] | 96.6 ± 1.9% | 95.12 ± 0.94%
8 | CC(=O)c1ccc2c(c1)N(CCCN1CCC(CCO)CC1)c1ccccc1S2 [Piperacetazine] | 124 ± 8.6% | 119 ± 8.9%
9 | O=C(NCCN1CCOCC1)c1ccc(Cl)cc1 [Moclobemide] | 102 ± 2.1% | 106 ± 2%
10 | CCOC(=O)[C@H](CCc1ccccc1)N[C@H]1CCc2ccccc2N(CC(=O)O)C1=O [Benazepril hydrochloride] | 104 ± 3.5% | 105 ± 2.1%
11 | CN(C)CCCN1c2ccccc2Sc2ccccc21 [Promazine hydrochloride] | 91.33 ± 0.16% | 95.6%
12 | CCc1oc2ccccc2c1C(=O)c1cc(Br)c(O)c(Br)c1 [Benzbromarone] | 40.7 ± 5.7% | 77.8 ± 4.8%
13 | O=c1oc2ccccc2c(O)c1Cc1c(O)c2ccccc2oc1=O [Dicumarol] | 94 ± 0.95% | 92.4 ± 0.94%
14 | OCCN1CCN(CCCN2c3ccccc3Sc3ccc(C(F)(F)F)cc32)CC1 [Fluphenazine dihydrochloride] | 44 ± 6.2% | 90.3 ± 8.9%
15 | N[C@@H](Cc1cc(I)c(Oc2ccc(O)c(I)c2)c(I)c1)C(=O)O [Liothyronine] | 91.3 ± 3.3% | 97.3 ± 1.1%
16 | CC=CC1=C(C(=O)O)N2C(=O)[C@@H](NC(=O)[C@H](N)c3ccc(O)cc3)[C@H]2SC1 [Cefprozil] | 100 ± 1.4% | 92.7 ± 3.1%
17 | CCC(C)n1ncn(-c2ccc(N3CCN(c4ccc(OCC5COC(Cn6cncn6)(c6ccc(Cl)cc6Cl)O5)cc4)CC3)cc2)c1=O (stereo not drawn) [Itraconazole] | 4.77 ± 2.2% | 13.2%
18 | CCOC(=O)C1=C(C)NC(C)=C(C(=O)OC)C1c1cccc([N+](=O)[O-])c1 (stereo not drawn) [Nitrendipine] | 85.6 ± 1.1% | 89.9 ± 3.7%
19 | CCCCOC(=O)c1ccc(N)cc1 [Butamben] | 66.9 ± 1.8% | 73 ± 2.5%
20 | Clc1ccc(C(Cn2ccnc2)OCc2ccsc2Cl)c(Cl)c1 (stereo not drawn) [Tioconazole] | 2.22 ± 1.6% | 1.89 ± 0.84%
21 | COc1cc([S+](C)[O-])ccc1-c1nc2cccnc2[nH]1 (stereo not drawn) [Sulmazole] | 99.4 ± 2.2% | 98 ± 1.7%
22 | CO[C@@]1(NC(=O)Cc2cccs2)C(=O)N2C(C(=O)O)=C(COC(N)=O)CS[C@@H]21 [Cefoxitin sodium salt] | 94.4 ± 3.5% | 94.8 ± 1.9%
23 | CC[C@]12CCCN3CCc4c(n(c5ccccc45)[C@@](O)(C(=O)OC)C1)[C@@H]32 [Vincamine] | 97.37 ± 0.16% | 95.3 ± 1.4%

Row | SMILES | growth yield (40 h) | growth yield (72 h)
24 | CC(Oc1c(Cl)cccc1Cl)C1=NCCN1 (stereo not drawn) [Lofexidine] | 104 ± 1.3% | 105 ± 1.1%
25 | N=C(N)NC(=O)Cc1c(Cl)cccc1Cl [Guanfacine hydrochloride] | 97.1 ± 1.4% | 101.3 ± 0.63%
26 | CC(CN(C)C)C(C)(O)Cc1ccc(Cl)cc1 (stereo not drawn) [Clobutinol hydrochloride] | 105 ± 3.5% | 104 ± 2.5%
27 | O=C(Cn1ccnc1[N+](=O)[O-])NCCO [Etanidazole] | 101 ± 2.2% | 98 ± 1.9%
28 | COC(=O)[C@H](c1ccccc1Cl)N1CCc2sccc2C1 [Clopidogrel] | 76.9 ± 1.6% | 82 ± 1.1%
29 | Clc1ccc(COC(Cn2ccnc2)c2ccc(Cl)cc2Cl)c(Cl)c1 (stereo not drawn) [Miconazole] | 1.43 ± 1.1% | 1.47 ± 0.63%
30 | CCOC(=O)[C@@](C)(N)Cc1ccc(O)c(O)c1 [Methyldopate hydrochloride] | 104 ± 5.2% | 97.85 ± 0.94%
31 | CC(=O)N[C@@H](CC(C)C)C(=O)O [N-Acetyl-L-leucine] | 103 ± 3% | 103 ± 2.7%
32 | N=C(N=C(N)N)N1CCOCC1 [Moroxidine hydrochloride] | 106 ± 4.3% | 104 ± 1.9%
33 | C[C@@H](c1ncncc1F)[C@](O)(Cn1cncn1)c1ccc(F)cc1F [Voriconazole] | 3.02 ± 1.4% | 2.41 ± 0.94%
34 | CCC(=O)OCC(=O)[C@@]1(OC(=O)CC)[C@H](C)C[C@H]2[C@H]3[C@H]([C@@H](O)C[C@@]21C)[C@@]1(C)C=CC(=O)C=C1C[C@H]3Cl [Alclometasone dipropionate] | 101 ± 4% | 97.7 ± 1.7%
35 | CN(CCOc1ccc(NS(C)(=O)=O)cc1)CCc1ccc(NS(C)(=O)=O)cc1 [Dofetilide] | 100 ± 5.9% | 98.7 ± 4.3%
36 | CN(C)CCCO[C@@H]1[C@H]2OC(C)(C)O[C@H]2O[C@@H]1[C@H](O)CO [Amiprilose hydrochloride] | 100.5 ± 0.79% | 101.6 ± 0.73%
37 | C#CCN(C)Cc1ccccc1 [Pargyline hydrochloride] | 105 ± 2.1% | 107 ± 2.9%
38 | C#C[C@]1(OC(C)=O)CC[C@H]2[C@@H]3CCC4=CC(=NO)CC[C@@H]4[C@H]3CC[C@@]21CC (mixture of isomers) [Norgestimate] | 117 ± 3.3% | 112 ± 3.9%
39 | CO[C@H]1C[C@H](O[C@H]2[C@H](C)[C@@H](O[C@@H]3O[C@H](C)C[C@H](N(C)C)[C@H]3OC(C)=O)[C@@H](C)C[C@@]3(CO3)C(=O)[C@H](C)[C@@H](OC(C)=O)[C@@H](C)[C@@H](C)OC(=O)[C@@H]2C)O[C@@H](C)[C@@H]1OC(C)=O [Troleandomycin] | 100.5 ± 0.79% | 98.4 ± 1.3%
40 | Cc1cc(C)nc(NS(=O)(=O)c2ccc(N)cc2)n1 [Sulfamethazine sodium salt] | 106 ± 4.5% | 101 ± 2.2%
41 | COc1c(O[C@@H]2O[C@H](CO)[C@@H](O)[C@H](O)[C@H]2O)cc2c(c1OC)-c1ccc(SC)c(=O)cc1[C@@H](NC(C)=O)CC2 [Thiocolchicoside] | 101 ± 1.4% | 103 ± 2.2%
42 | N=C(N)NCc1cccc(I)c1 [Iobenguane sulfate] | 105 ± 1.9% | 106 ± 1.1%
43 | CCSc1ccc2c(c1)N(CCCN1CCN(C)CC1)c1ccccc1S2 [Thiethylperazine dimalate] | 3.02 ± 0.16% | 2.73 ± 0.42%
44 | O=C1C(O)=C([C@H]2CC[C@H](c3ccc(Cl)cc3)CC2)C(=O)c2ccccc21 [Atovaquone] | 95.1 ± 4.3% | 97.4 ± 1.6%
45 | CCOC(=O)C1=C(C)NC(C)=C(C(=O)OC)C1c1cccc(Cl)c1Cl (stereo not drawn) [Felodipine] | 92.8% | 94.2%
46 | CN[C@@H]1[C@H](O[C@H]2[C@H](O[C@H]3[C@H](O)[C@@H](O)[C@H](N=C(N)N)[C@@H](O)[C@@H]3N=C(N)N)O[C@@H](C)[C@]2(O)C=O)O[C@@H](CO)[C@H](O)[C@H]1O [Streptomycin sulfate] | 103 ± 1.3% | 104.35 ± 0.1%

Row | SMILES | growth yield (40 h) | growth yield (72 h)
47 | CC[N+](C)(CC)CCOC(=O)C1c2ccccc2Oc2ccccc21 [Methantheline bromide] | 110 ± 1.8% | 108 ± 1.3%
48 | CCCCC(C)(O)C/C=C/[C@H]1[C@H](O)CC(=O)[C@@H]1CCCCCCC(=O)OC (mixture of isomers) [Misoprostol] | 105 ± 1.3% | 109 ± 4.1%
49 | CC(N/C(=N\C#N)Nc1ccncc1)C(C)(C)C (stereo not drawn) [Pinacidil] | 100 ± 2.2% | 103 ± 0.21%
50 | CC(C)NC[C@H](O)COc1ccc(CC(N)=O)cc1 [(S)-(-)-Atenolol] | 100 ± 1.6% | 101 ± 1.5%
51 | Cc1ccc(O)c([C@H](CCN(C(C)C)C(C)C)c2ccccc2)c1 [Tolterodine tartrate] | 96.7 ± 2.7% | 97.95 ± 0.42%
52 | Nc1ccc(/N=N/c2ccccc2)c(N)n1 [Phenazopyridine hydrochloride] | 21.1 ± 1.4% | 49.4 ± 6.2%
53 | COc1ccnc(C[S+]([O-])c2nc3cc(OC(F)F)ccc3[nH]2)c1OC (stereo not drawn) [Pantoprazole sodium] | 88.2 ± 6.2% | 94 ± 3.8%
54 | Cc1cc(NS(=O)(=O)c2ccc(N)cc2)no1 [Sulfamethoxazole] | 40 ± 4.8% | 82.9 ± 2.1%
55 | CN(C)CCN1C(=O)c2ccccc2N(C)c2ccccc21 [Dibenzepine hydrochloride] | 101 ± 1.8% | 105 ± 3%
56 | Clc1ccc(COC(Cn2ccnc2)c2ccc(Cl)cc2Cl)cc1 (stereo not drawn) [Econazole nitrate] | 2.22 ± 0.64% | 1.78 ± 0.52%
57 | COC(=O)C1=C(C)NC(C)=C(C(=O)OCCN(C)Cc2ccccc2)C1c1cccc([N+](=O)[O-])c1 (stereo not drawn) [Nicardipine hydrochloride] | 89.4 ± 5.2% | 114 ± 7.8%
58 | CC(C)NCC(O)c1ccc2ccccc2c1 (stereo not drawn) [Pronethalol hydrochloride] | 98.6 ± 2.1% | 99.3 ± 2%
59 | Nc1nc2n[nH]nc2c(=O)[nH]1 [Azaguanine-8] | 3.49 ± 0.95% | 2.62 ± 0.1%
60 | CCCCOc1ccc(OCCCN2CCOCC2)cc1 [Pramoxine hydrochloride] | 89.6 ± 1.9% | 90.5 ± 2.2%
61 | COc1cc(C)nc(-n2nc(C)cc2OC)n1 [Epirizole] | 111 ± 3.8% | 109 ± 3.8%
62 | CC(C)(C)NC[C@H](O)COc1ccccc1C1CCCC1 [Penbutolol sulfate] | 109 ± 6.2% | 110 ± 5.1%
63 | CN(C)CCOC1=Cc2ccccc2Sc2ccc(Cl)cc21 [Zotepine] | 89.7 ± 14% | 114 ± 11%
64 | CCCCc1ccc2[nH]c(NC(=O)OC)nc2c1 [Parbendazole] | 53.4 ± 1.9% | 95.9 ± 10%
65 | Cc1cc2cc3c(C)cc(=O)oc3c(C)c2o1 [Trioxsalen] | 42.1 ± 0.48% | 73.7 ± 4.5%
66 | O=C1C(CC[S+]([O-])c2ccccc2)C(=O)N(c2ccccc2)N1c1ccccc1 (stereo not drawn) [Sulfinpyrazone] | 102 ± 1.1% | 106 ± 2.1%
67 | CC(C(=O)O)c1ccc(-c2ccccc2)c(F)c1 (stereo not drawn) [Flurbiprofen] | 72.9 ± 3% | 86.5 ± 3.9%
68 | CO/N=C(\C(=O)N[C@@H]1C(=O)N2C(C(=O)OC(C)OC(C)=O)=C(COC(N)=O)CS[C@H]12)c1ccco1 (stereo partly drawn) [Cefuroxime axetil] | 97.05 ± 0.16% | 96.5 ± 1.7%
69 | CC(=O)[C@H]1CC[C@H]2[C@@H]3C=CC4=CC(=O)CC[C@@]4(C)[C@@H]3CC[C@]12C [Dydrogesterone] | 78.3 ± 1.1% | 79.9 ± 2.1%
